Data reported in PubChem BioAssay (EPA / NIEHS).
Results filed as inconclusive are left out. Calls of active or inactive are those of the source. How the source made its calls: active means hit-call score of the fitted dose curve at least 0.9, where 1 is the maximum; inconclusive means response in the unintended direction; inactive means score below 0.9.

Columns and labels:
[1] = TOX21_p53_BLA_p2_viability: Viability Assessment in the Tox21 HCT-116 p53 Agonism Beta-lactamase Assay, Phase 2 (AID 2283591);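 further: compound exposure lasted 16 h at 37 °C; actives lower the ATP signal meaning cytotoxicity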
Outline: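 Cytotoxicity readout: CellTiter-Glo ATP luminescence, 30 min at room temperature, after the beta-lactamase read. Cells were HCT116 exposed 16 h at 37C to compounds pin-transferred at 217-fold dilution from DMSO stocks.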

[2] = biological target: Cellular tumor antigen p53 (Homo sapiens) (UniProt P04637); test: TOX21_p53_BLA_p2_ratio: Tox21 HCT-116 p53 Agonism Beta-lactamase Assay, Ratio, Phase 2 (AID 2283592)
Outline: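 Ratio endpoint: beta-lactamase cleavage of CCF4-AM, blue (460 nm) over green (530 nm). HCT116 reporter line; 16 h treatment, 37C; substrate 2 h RT.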

[3] = TOX21_p53_BLA_p3_viability: Viability Assessment in the Tox21 HCT-116 p53 Agonism Beta-lactamase Assay, Phase 3 (AID 2283593);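 further: cells exposed to compound for 16 h before reading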
Outline: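 Cellular ATP was quantified by CellTiter-Glo luminescence, read after 30 min at room temperature. Beforehand, HCT116 cells (4000/well) received compound 5 h post-seeding, 217-fold diluted from DMSO, then incubated 16 h at 37C.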

[4] = biological target: Cellular tumor antigen p53 (Homo sapiens) (UniProt P04637); test: TOX21_p53_BLA_p3_ratio: Tox21 HCT-116 p53 Agonism Beta-lactamase Assay, Ratio, Phase 3 (AID 2283596)
Outline: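 Cells were seeded at 4000/well, rested 5 h at 37C, then dosed with DMSO compound solutions (217-fold dilution) for 16 h. CCF4-AM substrate was loaded for 2 h at room temperature, and the 460/530 nm emission ratio was fitted for gain of signal versus DMSO.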

[5] = TOX21_p53_BLA_p5_viability: Viability Assessment in the Tox21 HCT-116 p53 Agonism Beta-lactamase Assay, Phase 5 (AID 2283600)
Outline: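 Luciferase-coupled ATP quantitation of cells treated for 16 h (37C, 5% CO2) with test chemicals delivered in DMSO via a 217-fold dilution; 4000 cells/well; reagent incubated 30 min at room temperature before luminescence reading.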

[6] = biological target: Cellular tumor antigen p53 (Homo sapiens) (UniProt P04637); test: TOX21_p53_BLA_p4_ratio: Tox21 HCT-116 p53 Agonism Beta-lactamase Assay, Ratio, Phase 4 (AID 2283601)
Outline: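 Signal is the blue/green (460nm/530nm) ratio of cleaved versus uncleaved CCF4-AM substrate, read after 2 h substrate loading. Cells were HCT116 carrying the p53-responsive beta-lactamase reporter, dosed 16 h at 37C, 5% CO2; CellTiter-Glo measured in parallel.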

[7] = biological target: Cellular tumor antigen p53 (Homo sapiens) (UniProt P04637); test: TOX21_p53_BLA_p5_ratio: Tox21 HCT-116 p53 Agonism Beta-lactamase Assay, Ratio, Phase 5 (AID 2283599)
Outline: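 Beta-lactamase reporter ratio (blue 460 nm over green 530 nm, 405 nm excitation) after 2 h CCF4-AM loading, in HCT-116 cells exposed 16 h at 37 C to compounds pinned at 217-fold dilution. Increases relative to DMSO baseline scored.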

THRA (gene 7067) = THRA (gene 7067) (UniProt P10827); test: TOX21_TRA_COA_Antagonist_Followup_ratio: Tox21 Thyroid Hormone Receptor alpha Antagonism through Coactivator Recruitment Follow-Up Assay, Ratio (AID 2283953)
Outline: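 GST-TRα LBD 2.5 nM, BSA 0.10%, + cpd; then FITC-SRC-2 peptide 200 nM + Tb-anti-GST Ab 2 nM. TR-FRET ratio 520/495 nm. Norm: DMSO = 0%, T3 = 100%.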

[8] = TOX21_TRB_BLA_Antagonist_Followup_viability: Viability Assessment in the Tox21 Thyroid Hormone Receptor beta Antagonism Beta-lactamase (BLA) Follow-Up Assay (AID 2283961)
Outline: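 HEK293T cells stably expressing GAL4-DBD/human TRβ-LBD with UAS-bla reporter, 3,000 cells/well in phenol red-free DMEM, 2% charcoal-stripped FBS. Compounds at 11 concentrations in triplicate, 18 h at 37C/5% CO2; viability by CellTiter-Glo luminescence after 30 min at room temperature.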

[9] = biological target: Retinoic acid receptor RXR-alpha (Homo sapiens) (UniProt P19793); test: TOX21_TR_RXR_BLA_Antagonist_Followup_ratio: Tox21 Thyroid Hormone Receptor beta Retinoid X Receptor alpha (RXRa) Antagonism Beta-lactamase (BLA) Follow-Up Assay, Ratio (AID 2283972)
Outline: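 RXRa-UAS-bla HEK293T cells in phenol red-free DMEM with 2% charcoal-stripped FBS; compounds at 11 concentrations in triplicate, 16 h at 37C. LiveBLAzer FRET-B/CCF4-AM substrate 2 h at room temperature; read as 460:530 nm ratio versus DMSO.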

[10] = TOX21_TR_RXR_BLA_Antagonist_Followup_viability: Viability Assessment in the Tox21 Thyroid Hormone Receptor beta Retinoid X Receptor alpha (RXRa) Antagonism Beta-lactamase (BLA) Follow-Up Assay (AID 2283979)
Outline: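 Follow-up compounds (11 concentrations, triplicate) were incubated 16 h at 37C/5% CO2 with HEK293T RXRa-bla cells seeded at 2,500/well in charcoal-stripped-serum medium. ATP content by CellTiter-Glo luminescence gave viability; curves fitted in both directions against DMSO.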

[11] = TOX21_p53_BLA_p4_viability: Viability Assessment in the Tox21 HCT-116 p53 Agonism Beta-lactamase Assay, Phase 4 (AID 2283597);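 further: hits lower the luminescence signal meaning cytotoxicity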
Outline: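 Cytotoxicity was inferred from loss of CellTiter-Glo luminescence. HCT116 cells had been dosed with compounds after 5 h plating, incubated 16 h at 37C and 5% CO2, and exposed to the CCF4-AM substrate for 2 h.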

Measured: AC50

Chain of Cellular tumor antigen p53 (Homo sapiens) (P04637 whole entry, looked up): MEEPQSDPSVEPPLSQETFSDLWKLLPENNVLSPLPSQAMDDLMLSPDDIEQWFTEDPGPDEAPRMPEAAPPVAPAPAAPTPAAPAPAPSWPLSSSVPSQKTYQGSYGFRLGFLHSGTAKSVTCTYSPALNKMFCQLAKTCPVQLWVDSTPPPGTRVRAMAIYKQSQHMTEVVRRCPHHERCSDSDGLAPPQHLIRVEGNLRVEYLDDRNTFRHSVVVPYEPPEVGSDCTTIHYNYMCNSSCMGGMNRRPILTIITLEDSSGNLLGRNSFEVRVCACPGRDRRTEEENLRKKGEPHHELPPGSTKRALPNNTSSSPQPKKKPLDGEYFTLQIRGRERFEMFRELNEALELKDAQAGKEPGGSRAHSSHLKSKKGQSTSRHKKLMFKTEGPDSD
Chain of THRA (gene 7067) (P10827 whole entry, looked up, the tested form may be a part): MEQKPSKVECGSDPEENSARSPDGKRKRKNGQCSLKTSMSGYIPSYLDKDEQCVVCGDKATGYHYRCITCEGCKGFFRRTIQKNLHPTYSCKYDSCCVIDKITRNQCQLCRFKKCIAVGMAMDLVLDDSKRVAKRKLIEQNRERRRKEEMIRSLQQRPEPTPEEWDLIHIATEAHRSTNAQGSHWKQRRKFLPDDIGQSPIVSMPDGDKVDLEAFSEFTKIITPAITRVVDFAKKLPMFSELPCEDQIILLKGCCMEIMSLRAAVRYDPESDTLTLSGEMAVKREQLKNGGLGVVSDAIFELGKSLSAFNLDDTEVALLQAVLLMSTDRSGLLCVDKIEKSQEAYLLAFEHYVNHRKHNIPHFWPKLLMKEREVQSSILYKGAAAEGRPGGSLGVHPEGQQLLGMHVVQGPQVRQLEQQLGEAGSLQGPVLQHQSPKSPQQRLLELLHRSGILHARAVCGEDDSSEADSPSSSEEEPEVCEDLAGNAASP
Chain of Retinoic acid receptor RXR-alpha (Homo sapiens) (P19793 whole entry, looked up): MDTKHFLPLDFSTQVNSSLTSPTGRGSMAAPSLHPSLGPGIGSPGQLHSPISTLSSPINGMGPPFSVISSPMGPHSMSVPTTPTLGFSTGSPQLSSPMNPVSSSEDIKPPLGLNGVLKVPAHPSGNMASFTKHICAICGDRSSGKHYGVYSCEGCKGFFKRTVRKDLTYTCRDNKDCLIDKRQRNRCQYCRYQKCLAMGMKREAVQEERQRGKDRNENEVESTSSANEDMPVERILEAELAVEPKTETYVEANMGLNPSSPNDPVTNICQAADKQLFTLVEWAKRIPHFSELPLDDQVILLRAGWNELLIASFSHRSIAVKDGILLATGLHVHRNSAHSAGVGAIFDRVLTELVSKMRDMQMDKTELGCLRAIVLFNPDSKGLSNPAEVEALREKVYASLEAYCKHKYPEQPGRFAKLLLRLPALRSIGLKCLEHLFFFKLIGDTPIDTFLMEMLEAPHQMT

CCCCC[C@H](O)/C=C/[C@H]1[C@H](O)CC(=O)[C@@H]1C/C=C\CCCC(=O)O
inactive: [1] | [2] | [3] | [4] | [5] | [6]

CCc1nccnc1CC
inactive: [1] | [2] | [3] | [4] | [5] | [6]

N=C(N)c1ccc2cc(OC(=O)c3ccc(N=C(N)N)cc3)ccc2c1
inactive: [1] | [2] | [3] | [4] | [5]

O=C1c2ccccc2C(=O)C1(O)O
inactive: [5]
active: [1] 88.5 µM | [2] 31.8 µM | [3] 63.8 µM | [4] 22.8 µM | [6] 36.3 µM

Nc1nc2ccc(OC(F)(F)F)cc2s1
inactive: [1] | [3]
active: [2] 7.3 µM | [4] 7.29 µM | [7] 23.9 µM | [6] 11.3 µM

CCN(CC)CCNC(=O)c1cc(Cl)c(N)cc1OC
inactive: [1] | [2] | [3] | [4] | [5] | [6]

Cc1c(NC(C)C)c(=O)n(-c2ccccc2)n1C
inactive: [1] | [2] | [3] | [4] | [5] | [6]

C(=C/c1ccccc1)/c1ccccc1
inactive: [1] | [2] | [3] | [4] | [5]

O=C(O)CCC(=O)OC[C@@H](NC(=O)C(Cl)Cl)[C@H](O)c1ccc([N+](=O)[O-])cc1
inactive: [1] | [2] | [3] | [4] | [5]

C1OCOCO1
inactive: [1] | [2] | [3] | [4] | [5] | [6]

CCN(CC)CCC(=O)N1c2ccccc2Sc2ccc(Cl)cc21
inactive: [1] | [2] | [3] | [4] | [7] | [6]

NCCN1CCNC1=O
inactive: [1] | [2] | [3] | [4] | [5] | [6]

C[C@]12CCC(=O)C[C@@H]1CC[C@@H]1[C@@H]2CC[C@]2(C)C=CC[C@@H]12
inactive: [1] | [2] | [3] | [4] | [5] | [6]

CCC1C(=O)OCC1Cc1cncn1C (stereo not drawn)
inactive: [1] | [2] | [3] | [4] | [5] | [6]

CCCCC(C)C(=O)O (stereo not drawn)
inactive: [1] | [2] | [3] | [4] | [7] | [6]

Cc1ccccc1OCC(O)CO (stereo not drawn)
inactive: [1] | [2] | [3] | [4] | [5] | [6]

CCCCCCCCCCCCCCCC(=O)OC(C)C
inactive: [1] | [2] | [3] | [4] | [7] | [6]

CCO
inactive: [1] | [2] | [3] | [4] | [5] | [6]

CO[C@@]1(NC(=O)CSCC#N)C(=O)N2C(C(=O)O)=C(CSc3nnnn3C)CS[C@@H]21
inactive: [1] | [2] | [3] | [4] | [7] | [6]

OCC(CO)N[C@H]1C[C@](O)(CO)[C@@H](O)[C@H](O)[C@H]1O
inactive: [1] | [2] | [3] | [4] | [5]

CC(=O)N[C@@H](CS)C(=O)O
inactive: [1] | [2] | [3] | [4] | [7] | [6]

O=C=Nc1cccc(C(F)(F)F)c1
inactive: [1] | [3] | [4] | [7] | [6]
active: [2] 86.2 µM

CC(=O)O[C@H]1C[C@@H]2CC[C@@H]3[C@H](CC[C@@]4(C)[C@H]3C[C@H]([N+]3(C)CCCCC3)[C@@H]4OC(C)=O)[C@@]2(C)C[C@@H]1N1CCCCC1
inactive: [1] | [2] | [3] | [4] | [5] | [6]

SCCSCCS
inactive: [1] | [2] | [3] | [4] | [5] | [6]

CC1(C)S[C@@H]2[C@H](NC(=O)C(N)c3ccccc3)C(=O)N2[C@H]1C(=O)OC1OC(=O)c2ccccc21 (stereo partly drawn)
not listed: [5] | [11]
inactive: all other assays above

COc1cc2c(cc1OC)CC(=O)N(CCCN(C)C[C@H]1Cc3cc(OC)c(OC)cc31)CC2
inactive: [1] | [2] | [3] | [4] | [5] | [6]

COC(=O)N/N=C/c1c[n+]([O-])c2ccccc2[n+]1[O-]
inactive: [1] | [2] | [3] | [4] | [7] | [6]

O=C(CCCN1CCN(c2ccc(F)cc2)CC1)NC1c2ccccc2CSc2ccccc21 (stereo not drawn)
inactive: [1] | [2] | [3] | [11] | [7] | [5]

COc1cc(C)c(Cc2cnc(N)nc2N)cc1OC
inactive: [1] | [2] | [3] | [11] | [7]

CC(C)CN(C[C@@H](OP(=O)(O)O)[C@H](Cc1ccccc1)NC(=O)O[C@H]1CCOC1)S(=O)(=O)c1ccc(N)cc1
inactive: [1] | [2] | [3] | [11] | [7]

CC(C)OCC1CO1 (stereo not drawn)
inactive: [1] | [2] | [3] | [11] | [7]
